According to PubChem BioAssay:
Unmarked numbers belong to inactive results. Entries that show only a call come without a potency. For part of these data: Potency and affinity values are given separately. Activity calls are given as the source filed them. Unless noted, no rule for the calls is given here.

Columns and labels:
[1] = antimalarial activity against Dd2 strain (AID 2302;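 active = growth inhibition above 50% at the single 2 µM test dose, taken to imply half-maximal potency below 2 µM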); conditions: P. falciparum Dd2 in RBCs, LDH growth readout, 72 h; at 2 µM; active compounds read high
[2] = human hepatoma cell viability loss – ATP luminescence, cytotoxicity control for P. falciparum antimalarial project, primary screen (AID 2303;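 active = inhibition above 50%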); conditions: HepG2 viability, 24-48 h, at 10 µM, active compounds read high
[3] = target: L-lactate dehydrogenase (Plasmodium falciparum (isolate CDC / Honduras)) (UniProt Q27743); assay: PfLDH activity inhibition – cell lysate, 3D7 strain, counter-screen for P. falciparum growth inhibition project (AID 2304); conditions: P. falciparum 3D7 crude extract, LDH APAD/NBT absorbance; at 2 µM; active compounds read high
[4] = inhibition of 3D7 malaria parasite growth – strain 3D7 (AID 2306); conditions: P. falciparum 3D7 erythrocytic growth, LDH absorbance, 72 h; at 2 µM; active compounds read high
[5] = target: Calcium-dependent protein kinase 1 (Plasmodium falciparum (isolate 3D7)) (UniProt P62344); assay: PfCDPK1 kinase inhibitors, biochemical, TCAMS library (AID 1159585; cut-off not given, nearly all actives have IC50 up to about 0.98 µM;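 also: inhibitors leave more ATP so luminescence rises with inhibition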); conditions: recombinant PfCDPK1, Kinase-Glo ATP depletion luminescence
[6] = target: Plasmodium falciparum protein kinase 6 (PK6, PF3D7_1337100) (UniProt Q8IDW1); assay: PfPK6 kinase inhibitors, biochemical, TCAMS library (AID 1159586); conditions: recombinant PfPK6, Kinase-Glo ATP depletion luminescence
[7] = target: Protein kinase 7 (PK7), Plasmodium falciparum 3D7 (PF3D7_0213400) (UniProt Q7YTF7); assay: inhibition of Plasmodium PK7 catalytic activity – biochemical, TCAMS antimalarial set, Kinase-Glo luminescence (AID 1159587); conditions: recombinant PfPK7, Kinase-Glo ATP depletion luminescence
[8] = target: Calcium-dependent protein kinase 4 (Plasmodium falciparum (isolate 3D7)) (UniProt Q8IBS5); assay: PfCDPK4 kinase inhibitors, biochemical, TCAMS library (AID 1159588; cut-off not given, nearly all actives have IC50 up to about 0.91 µM); conditions: recombinant PfCDPK4, Kinase-Glo ATP depletion luminescence
Chain of Calcium-dependent protein kinase 4 (Plasmodium falciparum (isolate 3D7)) (Q8IBS5 whole entry, looked up): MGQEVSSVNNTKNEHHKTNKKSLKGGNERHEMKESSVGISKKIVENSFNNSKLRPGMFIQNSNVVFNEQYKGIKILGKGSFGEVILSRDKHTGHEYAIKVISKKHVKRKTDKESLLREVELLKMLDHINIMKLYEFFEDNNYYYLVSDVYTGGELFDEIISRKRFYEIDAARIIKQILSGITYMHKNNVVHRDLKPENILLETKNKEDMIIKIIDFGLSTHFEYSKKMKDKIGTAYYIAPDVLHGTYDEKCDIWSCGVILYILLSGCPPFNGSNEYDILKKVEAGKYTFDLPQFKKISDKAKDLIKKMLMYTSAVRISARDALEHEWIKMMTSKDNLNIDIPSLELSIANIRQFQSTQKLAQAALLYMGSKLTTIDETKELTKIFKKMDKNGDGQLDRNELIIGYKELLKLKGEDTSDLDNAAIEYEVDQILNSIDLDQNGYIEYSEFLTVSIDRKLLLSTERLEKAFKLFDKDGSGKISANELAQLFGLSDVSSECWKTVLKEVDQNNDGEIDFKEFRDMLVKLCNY

Chain of Calcium-dependent protein kinase 1 (Plasmodium falciparum (isolate 3D7)) (P62344 whole entry, looked up): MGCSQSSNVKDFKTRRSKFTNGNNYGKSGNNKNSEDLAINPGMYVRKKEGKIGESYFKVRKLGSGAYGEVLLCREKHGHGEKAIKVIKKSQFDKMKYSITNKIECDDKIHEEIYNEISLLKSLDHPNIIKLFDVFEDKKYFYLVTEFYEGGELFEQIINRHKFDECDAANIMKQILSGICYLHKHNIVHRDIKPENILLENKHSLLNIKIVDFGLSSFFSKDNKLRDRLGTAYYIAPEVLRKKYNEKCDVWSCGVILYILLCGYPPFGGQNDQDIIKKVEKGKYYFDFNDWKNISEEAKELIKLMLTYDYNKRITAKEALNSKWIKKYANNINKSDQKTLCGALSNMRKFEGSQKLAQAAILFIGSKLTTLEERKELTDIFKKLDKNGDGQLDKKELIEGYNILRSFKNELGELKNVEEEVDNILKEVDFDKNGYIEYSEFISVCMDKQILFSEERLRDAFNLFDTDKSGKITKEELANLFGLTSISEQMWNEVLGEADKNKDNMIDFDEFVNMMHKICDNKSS
Chain of Protein kinase 7 (PK7), Plasmodium falciparum 3D7 (PF3D7_0213400) (Q7YTF7 1-343): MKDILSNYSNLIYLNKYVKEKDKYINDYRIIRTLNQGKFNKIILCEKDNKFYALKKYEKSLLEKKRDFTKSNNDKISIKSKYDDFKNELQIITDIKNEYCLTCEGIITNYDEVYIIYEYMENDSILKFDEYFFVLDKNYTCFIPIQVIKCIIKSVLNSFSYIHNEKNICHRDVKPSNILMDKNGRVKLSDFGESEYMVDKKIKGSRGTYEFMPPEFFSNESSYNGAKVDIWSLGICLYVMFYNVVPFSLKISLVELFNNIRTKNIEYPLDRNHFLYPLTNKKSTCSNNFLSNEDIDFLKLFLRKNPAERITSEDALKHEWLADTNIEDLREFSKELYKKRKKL
Chain of L-lactate dehydrogenase (Plasmodium falciparum (isolate CDC / Honduras)) (Q27743 whole entry, looked up): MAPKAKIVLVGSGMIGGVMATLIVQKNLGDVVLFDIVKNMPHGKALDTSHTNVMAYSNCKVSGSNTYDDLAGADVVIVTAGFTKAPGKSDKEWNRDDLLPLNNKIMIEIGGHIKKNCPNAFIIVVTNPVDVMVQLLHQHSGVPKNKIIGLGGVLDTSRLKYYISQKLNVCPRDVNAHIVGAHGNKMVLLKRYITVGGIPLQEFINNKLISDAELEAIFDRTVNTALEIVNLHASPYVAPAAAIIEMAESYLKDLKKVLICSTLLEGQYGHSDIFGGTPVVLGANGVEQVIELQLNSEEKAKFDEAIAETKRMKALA
Chain of Plasmodium falciparum protein kinase 6 (PK6, PF3D7_1337100) (Q8IDW1 1-305): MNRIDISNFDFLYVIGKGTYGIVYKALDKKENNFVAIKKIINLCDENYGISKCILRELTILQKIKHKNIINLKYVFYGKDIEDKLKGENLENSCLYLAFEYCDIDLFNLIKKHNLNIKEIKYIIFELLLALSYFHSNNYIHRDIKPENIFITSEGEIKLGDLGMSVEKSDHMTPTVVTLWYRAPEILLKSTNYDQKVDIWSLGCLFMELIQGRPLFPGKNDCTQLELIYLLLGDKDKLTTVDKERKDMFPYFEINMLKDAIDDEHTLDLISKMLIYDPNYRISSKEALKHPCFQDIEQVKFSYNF

| SMILES | growth inhibition [1] | inhibition [2] | inhibition [3] [%] | growth inhibition [4] | outcome [5] | outcome [6] | outcome [7] | outcome [8] |
| --- | --- | --- | --- | --- | --- | --- | --- | --- |
| COc1c(F)cc(CC(C)NCC(O)c2cccc(Cl)c2)cc1F (stereo not drawn) | 86% (active) | 0% | 0 | 93% (active) | inactive | inactive | inactive | inactive |
| CCOC(=O)c1c(C)n(C2CCCCCC2)c2cc(Br)c(O)cc12 | 45% | -1% | -1 | 87% (active) | inactive | inactive | inactive | inactive |
| CCN1CCC(N2CCC(n3c(C)nc4cc(C(F)(F)F)ccc43)CC2)CC1 | 16% | 6% | 1 | 93% (active) | inactive | inactive | inactive | inactive |
| CN1CCC(COC(=O)C(O)(c2ccccc2)c2ccccc2)C1 (stereo not drawn) | 4% | 0% | -4 | 98% (active) | inactive | inactive | inactive | inactive |
| CS(=O)(=O)Nc1ccc2[nH]cc(C3CCN(CC4CCC(NC(=O)/C=C/c5ccc(Cl)c(Cl)c5)CC4)CC3)c2c1 (stereo not drawn) | 86% (active) | 22% | -3 | 100% (active) | inactive | inactive | inactive | inactive |
| CC[C@H]1CN2CC[C@H]1C[C@H]2[C@H](O)c1cc(N2CCC3CCCCC3C2)nc2ccc(OC)cc12 (stereo partly drawn) | 99% (active) | 50% (active) | -4 | 100% (active) | inactive | inactive | inactive | inactive |
| O=C(/C=C/c1ccsc1)NC1CCC(CN2CCC(c3c[nH]c4ccccc34)CC2)CC1 (stereo not drawn) | 20% | 29% | -1 | 82% (active) | inactive | inactive | inactive | inactive |
| CCc1ccc(CC(C)NCC(O)c2ccccc2)cc1 (stereo not drawn) | 77% (active) | -7% | -3 | 89% (active) | inactive | inactive | inactive | inactive |
| c1ccc(C(OCCC2CCN(Cc3cccc4cccnc34)CC2)c2ccccc2)cc1 | 99% (active) | 9% | 0 | 99% (active) | inactive | inactive | inactive | inactive |
| Cc1[nH]c2ccccc2c1C1=CCN(CCN2CCOc3c(Br)cccc3C2=O)CC1 | 76% (active) | 15% | -3 | 97% (active) | inactive | inactive | inactive | inactive |
| CCCCCc1cc(O)c2c(c1)OC(C)(C)CC2C1=CCN(Cc2cnc3ccccc3c2)CC1 (stereo not drawn) | 98% (active) | 27% | 0 | 98% (active) | inactive | inactive | inactive | inactive |
| O=C(NC1CCN(CC2(c3ccc(Cl)cc3)CCC2)CC1)c1cscn1 | 95% (active) | -2% | -1 | 98% (active) | inactive | inactive | inactive | inactive |
| CCc1ccc(CN2CCC(CN(C(=O)c3ccccc3)c3ccc(Cl)cc3)CC2)cc1 | 95% (active) | 12% | -4 | 96% (active) | inactive | inactive | inactive | inactive |
| O=C(/C=C/c1ccc(Cl)c(Cl)c1)N1CCC(CN2CCC(c3c[nH]c4ccc(O)cc34)CC2)CC1 | 100% (active) | 44% | -7 | 101% (active) | inactive | inactive | inactive | inactive |
| CC(=O)N(Cc1cccc(-c2cccc(CNCCc3ccccc3)c2)c1)C1CCN(Cc2ccccc2)CC1 | 57% (active) | 22% | -3 | 100% (active) | inactive | inactive | inactive | inactive |
| CC(Cc1ccc(Sc2ccccc2)cc1)NCC(O)c1cccc(C(F)(F)F)c1 (stereo not drawn) | 53% (active) | -1% | 2 | 99% (active) | inactive | inactive | inactive | inactive |
| CC(Cc1ccc(Oc2ccc(Cl)cc2)cc1)NCC(O)c1cccc(Cl)c1 (stereo not drawn) | 98% (active) | 3% | -2 | 99% (active) | inactive | inactive | inactive | inactive |
| Cc1nc2ccccc2n1C1C[C@H]2CC[C@@H](C1)N2Cc1nccn1-c1ccccc1 (stereo partly drawn) | 96% (active) | 0% | -4 | 94% (active) | inactive | inactive | inactive | inactive |
| O=C(CCC(=O)c1ccc2c3c(cccc13)CC2)NC1CCC(CN2CCC(c3c[nH]c4ccccc34)CC2)CC1 (stereo not drawn) | 13% | 34% | -1 | 96% (active) | inactive | inactive | inactive | inactive |
| COCCNCc1cccc(-c2ccc(CN(C(=O)Nc3ccccc3)C3CCN(Cc4ccccc4)CC3)cc2)c1 | 45% | 25% | -4 | 101% (active) | inactive | inactive | inactive | inactive |
| COC(=O)/C=C/c1ccc(CC(C)NCC(O)c2cccc(Br)c2)cc1 (stereo not drawn) | 93% (active) | 2% | 5 | 97% (active) | inactive | inactive | inactive | inactive |
